Assay results reported in PubChem BioAssay AID1159580 (chemical genetic matrix, 2015).
Values joined by “and” are separate entries in the source; they are usually repeats but may differ in a detail not shown here. Equal values may be shown once. In all, about 5,500 compounds went through this assay and about 2,000 (36%) were called active. Another 18% or so got no clear call; they are omitted. Cut-off read from the data, not from the text of the source: active = normalized growth mostly below about 0.91 (no sharp cut-off); inconclusive = no clear call, values can overlap the other calls; inactive = mostly above about 0.92. Some of the results follow.

Assay: chemical genetic growth profiling, strain panel (AID 1159580);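 note: tested at 20 µM; growth read once vehicle control cultures reached saturation at 30 °C; 1 = growth at the plate median or of vehicle wells; lower values mean less growth of the strain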
Conditions: S. cerevisiae deletion strains, growth OD

Measured: normalized growth

COc1ccccc1OCCNCC(O)COc1cccc2[nH]c3ccccc3c12 (stereo unspecified)
inactive: locus YAL013W, strain DEP1, stronger effect = lower value 0.999 | locus YAL021C, strain ccr4, stronger effect = lower value 1.01 | locus YAL026C, strain drs2, stronger effect = lower value 1.01 | locus YAL030W, strain snc1, stronger effect = lower value 1.02 | locus YBR009C, strain hhf1, stronger effect = lower value 1.02 | locus YBR021W, strain FUR4, stronger effect = lower value 0.988 | locus YBR023C, strain chs3, stronger effect = lower value 1.01 | locus YBR171W, strain sec66, stronger effect = lower value 1.02 | locus YBR229C, strain ROT2, stronger effect = lower value 1 | locus YBR231C, strain swc5, stronger effect = lower value 0.993 | locus YBR279W, strain paf1, stronger effect = lower value 1 | locus YCL011C, strain gbp2, stronger effect = lower value 1.01 | locus YCL016C, strain dcc1, stronger effect = lower value 1.03 | locus YCL029C, strain bik1, stronger effect = lower value 1.02 | locus YCL069W, strain vba3, stronger effect = lower value 1.01 | locus YCR088W, strain abp1, stronger effect = lower value 1.04 | locus YDL005C, strain med2, stronger effect = lower value 1.02 | locus YDL035C, strain GPR1, stronger effect = lower value 0.98 | locus YDL040C, strain nat1, stronger effect = lower value 1.02 | locus YDL074C, strain BRE1, stronger effect = lower value 0.957 | locus YDL101C, strain DUN1, stronger effect = lower value 1.01 | locus YDL134C, strain PPH21, stronger effect = lower value 1 | locus YDL185W, strain tfp1, stronger effect = lower value 1.01 | locus YDL192W, strain arf1, stronger effect = lower value 1.02 | locus YDR001C, strain nth1, stronger effect = lower value 1.01 | locus YDR069C, strain doa4, stronger effect = lower value 1 | locus YDR101C, strain arx1, stronger effect = lower value 1.01 | locus YDR137W, strain rgp1, stronger effect = lower value 1.05 | locus YDR150W, strain NUM1, stronger effect = lower value 1 | locus YDR159W, strain sac3, stronger effect = lower value 1.04 | locus YDR162C, strain NBP2, stronger effect = lower value 0.974 | locus YDR195W, strain ref2 1 | locus YDR297W, strain sur2, stronger effect = lower value 1.01 | locus YDR318W, strain mcm21, stronger effect = lower value 1.01 | locus YDR334W, strain swr1, stronger effect = lower value 1.03 | locus YDR335W, strain msn5, stronger effect = lower value 1 | locus YDR388W, stronger effect = lower value 1.01 | locus YDR392W, strain spt3, stronger effect = lower value 1.01 | locus YDR502C, strain sam2, stronger effect = lower value 1 | locus YEL003W, strain gim4, stronger effect = lower value 1.02 | locus YEL037C, strain rad23, stronger effect = lower value 1 | locus YEL061C, strain CIN8 (second series), stronger effect = lower value 1 | locus YEL061C, strain CIN8, stronger effect = lower value 0.997 | locus YER015W, strain faa2, stronger effect = lower value 1.02 | locus YER016W, strain bim1, stronger effect = lower value 0.986 | locus YER110C, stronger effect = lower value 1.02 | locus YER111C, strain swi4, stronger effect = lower value 1.02 | locus YER155C, strain BEM2 (second series), stronger effect = lower value 1.02 | locus YER155C, strain BEM2, stronger effect = lower value 0.986 | locus YER167W, strain BCK2, stronger effect = lower value 1 | locus YFR010W, strain ubp6, stronger effect = lower value 1.02 | locus YGL078C, strain dbp3, stronger effect = lower value 1.02 | locus YGL086W, strain mad1, stronger effect = lower value 1.01 | locus YGL167C, strain pmr1, stronger effect = lower value 1.02 | locus YGL173C, strain kem1, stronger effect = lower value 1.03 | locus YGL227W, strain vid30, stronger effect = lower value 1.01 | locus YGL240W, strain doc1, stronger effect = lower value 1.02 | locus YGL248W, strain PDE1, stronger effect = lower value 1.01 | locus YGL253W, strain hxk2, stronger effect = lower value 1.02 | locus YGR078C, strain PAC10, stronger effect = lower value 0.968 | locus YGR135W, strain pre9, stronger effect = lower value 1.01 | locus YGR229C, strain SMI1, stronger effect = lower value 0.957 | locus YGR252W, strain gcn5, stronger effect = lower value 0.948 | locus YHR013C, strain ard1, stronger effect = lower value 1.03 | locus YHR027C, strain rpn1, stronger effect = lower value 0.994 | locus YHR030C, strain SLT2, stronger effect = lower value 1.01 and 0.992 | locus YHR079C, strain IRE1 (second series), stronger effect = lower value 1.02 | locus YHR079C, strain IRE1, stronger effect = lower value 0.999 | locus YHR094C, strain hxt1, stronger effect = lower value 1.01 | locus YHR129C, strain ARP1, stronger effect = lower value 1.01 | locus YHR142W, strain chs7, stronger effect = lower value 1.03 | locus YHR200W, strain rpn10, stronger effect = lower value 1.02 | locus YIL066C, strain RNR3, stronger effect = lower value 1 | locus YIL073C, strain SPO22, stronger effect = lower value 1.11 | locus YIL125W, strain kgd1, stronger effect = lower value 1.02 | locus YIR030C, strain dcg1, stronger effect = lower value 1.02 | locus YJL092W, strain hpr5, stronger effect = lower value 1.01 | locus YJL095W, strain BCK1 (second series), stronger effect = lower value 1.02 | locus YJL095W, strain BCK1, stronger effect = lower value 0.976 and 1.01 | locus YJL115W, strain asf1, stronger effect = lower value 1.01 | locus YJL129C, strain trk1, stronger effect = lower value 1.02 | locus YJL134W, strain LCB3, stronger effect = lower value 1 | locus YJL154C, strain vps35, stronger effect = lower value 1.01 | locus YJL164C, strain tpk1, stronger effect = lower value 1.02 | locus YJL166W, strain qcr8, stronger effect = lower value 1.03 | locus YJL168C, strain set2, stronger effect = lower value 1.01 | locus YJL187C, strain SWE1 (second series), stronger effect = lower value 1.01 | locus YJL187C, strain SWE1, stronger effect = lower value 1.01 | locus YJR043C, strain POL32, stronger effect = lower value 0.998 | locus YJR066W, strain TOR1, stronger effect = lower value 0.935 | locus YJR075W, strain HOC1, stronger effect = lower value 0.983
